Ec RNAP inh = inhibitors of Escherichia coli RNA polymerase. P0A8V2. inhibition, %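 (tested at 10 µM)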. E. coli RNA polymerase, fluorescence transcription assay. hit rate 0.2% among 62,000; in the data active = inhibition above about 20%
Cav3 T inh = human Cav3.2 channel inhibition, primary screen; hit rate 4% among 100,000; Cav3.2-expressing cells, Fluo-4 calcium fluorescence FDSS; hits give low values; AID 449739; O95180; B-score at 10 µM;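 active = single-dose well whose peak fluorescence ratio is a statistical outlier from its plate by either plate-standardised score or position-corrected B-score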
Mac1 fbg inh = blocks human CD11b/CD18 adhesion to fibrinogen | P05107+P11215 | K562 CD11b/CD18 adhesion to fibrinogen, ATPlite luminescence; Mn2+ added to activate the integrin | inhibition, % at 10 µM | hit rate 0.54% among 93,000;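 active = primary inhibition of 50% or more at 10 µM, then 40% or more on retest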
Pyk2 oligo antag = antagonists of human Pyk2 oligomerization. Q14289. Q293 cells, Pyk2 FERM NanoBiT luminescence; hits give low values. z-score (the deposit names both 25 µM and 10 µM). hit rate 0.83% among 99,000. AID 1347419;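 active = Z-score of -3 or lower, scaled per plate to the spread of control and sample wells; inactive = z-score above -3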;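 also: negative z-score means lost luminescence so less FERM oligomerization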
Mac1 fbg enh = enhancers of human CD11b/CD18 binding to fibrinogen. K562 CD11b/CD18 adhesion to fibrinogen, ATPlite luminescence. AID 1499. hit rate 0.07% among 93,000. P05107+P11215. activation, % at 10 µM;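 active = 10 µM primary screen giving 50% or more activity, confirmed by 40% or more on retest at that dose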
Hits are given with their value; - = inactive; . = not tested or not shown. In the library only some 4.2% were active in any assay of this set; here they are far more common.

SMILES	Ec RNAP inh	Cav3 T inh	Mac1 fbg inh	Pyk2 oligo antag	Mac1 fbg enh
NC(=O)[C@@H]1CC2(CC(c3cccc(NC(=O)[C@@H]4CCC(=O)N4)c3)=NO2)CN1C(=O)Cc1ccc([N+](=O)[O-])cc1 (some centres not stated)	.	-	.	.	.
COC(=O)c1ccc(C)c(NS(=O)(=O)c2ccc(OC)cc2)c1	-	-	-	-	-
O=c1c2c(-c3ccco3)csc2nc(SCc2cn3cccnc3n2)n1-c1ccccc1	-	-4.4	-	-	-
CC(C)(C)c1ccc(C(=O)N2CCC(C(=O)NCCC3=CCCCC3)CC2)cc1	.	-5	.	-	.
O=C(CSc1nc(N2CCCCC2)nc(N2CCCCC2)n1)N1CCc2ccccc21	-	.	-	.	-
Cc1cc(O)cc(O)c1-c1onc(C(F)(F)F)c1-c1cscn1	-	-5.2	-	-	-
CN1c2ccccc2C(O)=C(C(=S)Nc2ccccc2)S1(=O)=O	.	-	-	-	-
CC(=O)Oc1ccc2c(=O)c(-c3ccccc3)c(C)oc2c1	.	-4.5	.	.	.
COc1ccc(C(=O)COC(=O)C(CCCCN2C(=O)C3C4C=CC(C4)C3C2=O)N2C(=O)C3C4C=CC(C4)C3C2=O)cc1 (configuration not stated)	.	-3.7	.	-	.
O=C(NCc1ccccc1)C(Cc1ccccc1)N1C(=O)C2C3CCC(C3)C2C1=O (configuration not stated)	.	-	.	-	.
CC(=O)c1ccc(Nc2nc(NCCO)nc(OC(C(F)(F)F)C(F)(F)F)n2)cc1	.	-	.	-3.3	.
CCOC(=O)N1CCC(=C2c3ccc(Cl)cc3CCc3cccnc32)CC1	.	-4.7	.	.	.
CC(NC(=O)CSc1nnc(-c2cccc(S(=O)(=O)N3CCCCC3)c2)o1)C12CC3CC(CC(C3)C1)C2 (configuration not stated)	.	-7	-	-	-
O=S(=O)(c1ccc2oc3ccc(S(=O)(=O)N4CCCCC4)cc3c2c1)N1CCCCC1	.	-	-	-	-
CC1(C)CC(=O)C2=C(C1)Oc1ncn(Cc3ccco3)c(=N)c1C2c1ccccc1 (configuration not stated)	-	-	-	-	-
Cc1cc(C(=O)N[C@H](c2ccccc2)[C@@]2(C)C[C@@H]2[C@@H](C)C(=O)Nc2ccc3ccccc3c2)no1	.	-	.	.	.
O=C(Cn1c(=O)n(Cc2ccco2)c(=O)c2c3c(sc21)CCCCC3)Nc1ccccc1	.	-4.5	-	-	-
O=C(Cn1ncc2c1-c1ccccc1OC2)Nc1nc2ccccc2s1	-	-9.4	-	.	-
O=C(CSc1nc(N2CCCCC2)nc(N2CCCCC2)n1)N1CCN(c2ccccc2)CC1	-	-8.8	-	-	-
CC(/C=C1\SC(=S)N(CCCC(=O)Nc2ccc(C(=O)O)c(O)c2)C1=O)=C\c1ccccc1	.	.	-	.	86
Cc1cccc(-c2cc3nc4c(c(N5CCCC(O)C5)n3n2)CCC4)c1 (configuration not stated)	-	-	-	-	-
COC1=CCC2([N+](=O)[O-])CN(CCO)CC1([N+](=O)[O-])C2 (configuration not stated)	.	.	-	.	-
CC1CCN(C(=O)N2c3ccccc3Sc3ccccc32)CC1	.	-	-	-	-
COc1ccc(NC(=O)Nc2cccc(C)n2)cc1	-	-4.2	-	.	-
CCCCN(C(=O)CN1CCOCC1)c1c(N)n(CC(C)C)c(=O)[nH]c1=O	.	.	-	.	-
SMILES	Ec RNAP inh	Cav3 T inh	Mac1 fbg inh	Pyk2 oligo antag	Mac1 fbg enh
CCOc1ccccc1OCCOc1ccccc1OC(C)C	.	-5.4	-	-	-
O=c1c(Cl)c(NCCCO)cnn1-c1nc2ccccc2[nH]1	.	3.1	.	-	.
O=C(Nc1c(F)cccc1F)c1cnc(N2CCN(c3ccccn3)CC2)c2ccccc12	.	-	-	-3.6	-
CCOC(=O)c1nnn(-c2nc(OC)nc(N3CCCCC3)n2)c1-c1ccccc1	.	-6.1	.	.	.
COc1ccc(/C=C/C(=O)NC(=S)NNC(=O)c2ccco2)cc1	.	-5.3	.	-	.
COc1ccc(N2CCN(Cc3nc(N)nc(Nc4ccc(C)c(Cl)c4)n3)CC2)cc1	-	-5.2	-	-	-
O=C(CSc1nc2ccccc2o1)Nc1nc2ccccc2s1	-	-	-	-	83
c1ccc(Oc2cccc(OCCCCSc3ncccn3)c2)cc1	.	-	-	-3.3	-
COc1cccc(C(=O)Nc2cc(NC(=O)c3ccco3)ccc2OC)c1	-	-	-	-	-
Cc1ccc(OCc2nnnn2-c2ccccc2)cc1	.	.	-	.	-
Cc1ccc(SCCNC(=S)Nc2ccccc2)cc1	.	-6.1	-	-	-
Cc1ccccc1OCCCC(=O)Nc1nccs1	-	-	-	-	-
Cc1cc(C)c(S(C)(=O)=O)c(Oc2ccc(C(C)(C)C)cc2)n1	.	.	.	-	.
COc1ccc(-n2nc(C(=O)NCC(=O)N3CCN(c4ccccn4)CC3)c3ccccc3c2=O)cc1	-	-	-	-	-
O=C(CN(c1ccccc1)S(=O)(=O)c1ccccc1[N+](=O)[O-])NN=C1CCCCCCC1	.	-	-	-	-
O=C(O)CCN1C(=O)/C(=C/c2ccc(-c3nc4ccccc4s3)o2)SC1=S	.	.	64	-	-
CCOC(=O)N1CCN(C(=O)CN(C2CCCCC2)S(=O)(=O)c2ccc(C)cc2)CC1	.	-	-	-	-
O=C(NCc1nc2ccccc2[nH]1)C1=C[C@@H](c2ccc3c(c2)OCO3)C[C@@H](OCc2ccc(CO)cc2)O1	.	-	.	.	.
CC(C)(C)[C@H]1C=C(C(=O)Nc2ccccc2)O[C@@H](OCCCCO)C1	.	-	.	.	.
CN1CC(c2ccccn2)C2(SC(=S)N(Cc3ccccc3)C2=O)C12C(=O)Nc1ccccc12 (configuration not stated)	.	-4.8	-	-	-
COC/C=C/C1=CC2=CC(=O)C(C)(OC(=O)c3cnc4ccccc4n3)C(=O)C2=CO1 (configuration not stated)	.	-	.	.	.
COc1ccc(C2C3=C(CC(C)(C)CC3=O)Oc3ncn(Cc4ccccc4)c(=N)c32)cc1 (configuration not stated)	.	-	-	-3.7	-
O=C(CC(=O)c1ccccc1)Nc1cccnc1Cl	.	.	-	.	-
O=C(N/N=C1\CCCc2c1[nH]c1ccc([N+](=O)[O-])cc21)c1ccncc1	.	.	-	.	-
Cc1noc(C)c1CSc1nc2sc(C)c(C)c2c(=O)n1C1CCCC1	-	-5.8	-	-	-
SMILES	Ec RNAP inh	Cav3 T inh	Mac1 fbg inh	Pyk2 oligo antag	Mac1 fbg enh
Cc1occc1C(=O)Nc1ccc(Br)cc1F	.	-	-	-	-
O=C(CSc1ccc2ccccc2c1)Nc1ccncc1	.	.	86	-	-
CCCCCCN(C(=O)CCCCCN1C(=O)NC(c2ccc(C3CCCCC3)cc2)C(C(=O)OCc2ccccc2)=C1C)C(C(=O)NCCCC)c1ccc(OCC(=O)OC)c(C(=O)OC)c1 (configuration not stated)	.	-	.	.	.
O=C1CC(NCCC2=CCCCC2)C(=O)N1c1cccc(Cl)c1Cl (configuration not stated)	.	-3.4	.	.	.
CC(C)c1ccccc1-n1c(SCC(=O)N2CCN(c3ccccc3)CC2)nnc1-c1cccnc1	.	-4.4	.	-	.
CCOC(=O)CC(=O)CSc1nc2ccccc2c(=O)n1-c1ccc(C(=O)NCCOC)cc1	.	-	-	-	-

Screening data as filed in PubChem BioAssay.
